# Screening results deposited in PubChem BioAssay by National Center for Advancing Translational Sciences (NCATS).
# Lamin A splicing: qHTS Assay for Modulators of Lamin A Splicing; HeLa LMNA splicing GFP/RFP minigene ratio, 48 h; Potency, µM (highest dose often 46.1 µM), inactives show at the top dose ratio change, negative = inhibition, most hits filed as inhibitors; hit rate 0.01% among 200,000; AID 1487, 2009; active means well fitted inhibition curve with a large enough effect in the signal ratio, with a control signal flat, not every such curve was filed as active; inconclusive means small, poorly fitted or top-dose-only effect, or effect the other way, or a change in a side signal; the % refers to the signal ratio; further: potency means the concentration at half of the fitted maximal effect
#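 S3 HeLa cells stably expressing lamin A-EGFP splicing minigene plus DsRed2, 600 cells/well, 48 h compound exposure at 37C. Laser-scanning cytometry; analysed as GFP (500-530 nm)/RFP (575-640 nm) total intensity ratio; 0.5% DMSO vehicle.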
# ALDH1A1 inh: qHTS Assay for Inhibitors of Aldehyde Dehydrogenase 1 (ALDH1A1); Aldehyde dehydrogenase 1A1 (Homo sapiens), P00352; Purified ALDH1A1, NADH fluorescence, propionaldehyde substrate; Potency, µM (top dose mostly 75.3 µM), for inactives: top-dose activity, negative = inhibition, hits mostly inhibitors; hit rate 7.3% among 220,000;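 further: potency means the concentration at half of the fitted maximal effect; plate controls were no enzyme wells and a reference inhibitor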
# Target sequence (P00352 whole entry, looked up): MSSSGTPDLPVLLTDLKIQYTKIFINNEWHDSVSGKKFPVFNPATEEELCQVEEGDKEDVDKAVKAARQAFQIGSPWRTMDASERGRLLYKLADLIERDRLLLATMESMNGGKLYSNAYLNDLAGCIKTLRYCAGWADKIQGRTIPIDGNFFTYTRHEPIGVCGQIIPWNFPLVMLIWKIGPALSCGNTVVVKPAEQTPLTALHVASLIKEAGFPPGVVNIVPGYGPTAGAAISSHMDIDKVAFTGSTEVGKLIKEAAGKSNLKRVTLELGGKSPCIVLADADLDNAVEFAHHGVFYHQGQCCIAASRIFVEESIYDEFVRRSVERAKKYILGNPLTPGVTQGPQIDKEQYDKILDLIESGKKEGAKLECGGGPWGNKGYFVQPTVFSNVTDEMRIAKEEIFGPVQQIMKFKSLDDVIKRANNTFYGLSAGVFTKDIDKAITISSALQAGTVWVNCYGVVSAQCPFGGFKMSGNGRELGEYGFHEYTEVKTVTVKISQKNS
# HPGD block: qHTS Assay for Inhibitors of HPGD (15-Hydroxyprostaglandin Dehydrogenase); 15-hydroxyprostaglandin dehydrogenase [NAD(+)] (Homo sapiens), P15428; purified HPGD, NADH fluorescence kinetic, PGE2 substrate; Potency, µM, for the others: at the top dose activity change, negative = inhibition, most hits filed as inhibitors; hit rate 4.3% among 150,000; further: potency means the concentration at half of the fitted maximal effect
# Target sequence (P15428 whole entry, looked up): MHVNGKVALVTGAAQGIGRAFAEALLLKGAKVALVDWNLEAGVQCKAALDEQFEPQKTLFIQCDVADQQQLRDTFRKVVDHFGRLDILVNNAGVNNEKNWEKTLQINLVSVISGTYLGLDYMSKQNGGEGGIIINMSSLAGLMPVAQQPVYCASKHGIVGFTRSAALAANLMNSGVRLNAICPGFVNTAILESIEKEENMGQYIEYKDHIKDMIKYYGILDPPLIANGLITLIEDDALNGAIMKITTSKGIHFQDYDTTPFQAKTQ
#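 NADH formation kinetics: reaction with 30 uM PGE2 and 1 mM NAD+ (final), 20 nM enzyme, Tris-HCl pH 8 with Tween 20, after 15 min compound preincubation at room temperature. Fluorescence change, last versus first of five reads.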
# 12-hLO inh: qHTS Assay for Inhibitors of 12-hLO (12-human lipoxygenase) | purified 12-hLO, xylenol orange hydroperoxide absorbance | Potency, µM (series often up to 57.1 µM), for inactives: top-dose activity change, negative = inhibition, usual class: inhibitors | hit rate 0.12% among 150,000; active means well fitted inhibition curve with a large enough effect; inconclusive means small, poorly fitted or top-dose-only effect; further: potency means the concentration at half of the fitted maximal effect; nearly all actives have a fitted effect of over 55% in size
#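 Lipoxygenase turnover measured by absorbance at 573 and 405 nm after Fe-XO development. Human 12hLO 150 nM, arachidonate 40 uM, pH 7.0 Hepes buffer with detergent; 15 min compound preincubation, 30 min reaction.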
# PNC inhibitor: High Content Assay for Compounds that inhibit the Assembly of the Perinucleolar Compartment; PC3M PTB-GFP, PNC prevalence imaging, 16 h; stronger effect = lower value; hit rate 3.1% among 140,000; AID 2417, 2010; activity change (PNC), negative = inhibition, % at 10 µM;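 active means readout at or below -70, meaning at least 70% loss of cells showing the perinucleolar compartment, a nuclear body marking cancer cells; inconclusive means readout between -30 and a set limit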;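 further: plate controls were DMSO wells for no effect and camptothecin positive control wells for full effect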
#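 Read-out is percentage of cells bearing a perinucleolar compartment, from automated 20x imaging of fixed, Hoechst-stained PC3M PTB-GFP cells. Cells were seeded 4 h, then exposed 16 h to compound (23 nl of library stock) in duplicate plates.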
# * hit, by the source's call; ? = inconclusive; . = no result shown; ! = repeats disagree; [ ] = another dose, or the depositor's remark. The list is not random: actives were taken first. Their share in the collection is about 10%. Unless noted, the call rests on the fitted dose curve; in most records, active means well fitted inhibition curve with a large enough effect (not every such curve was filed as active); inconclusive means small, poorly fitted or top-dose-only effect, or another doubt; inactive means no such curve, though single readings can be large or run the other way. Unless noted, on the % scale 0 is the no-effect control and ±100 the full control effect.
SMILES,Lamin A splicing,ALDH1A1 inh,HPGD block,12-hLO inh,PNC inhibitor
Cc1ccc(-n2c(N)c(C(=O)N3CCCCC3)sc2=S)cc1,-30.0%,10µM*,10µM*,-17.5%,?
Cc1ccc(C)c(NC(=S)/C(=C(\[O-])c2ccc(Cl)s2)[n+]2ccccc2)c1,-0.2%[46 µM],?,.,.,.
COc1ccccc1N1CCN(S(=O)(=O)CCNC(=O)COc2ccc(C(C)C)cc2)CC1,-19.0%[46 µM],.,.,.,.
CCOC(=O)CNC(=O)c1cc(C)oc1C,2.3%,0.0631µM*,-11.5%,-4.9%,0.1
CC1(C)NC(=O)N(CC(O)CN2C(=O)NC(C)(C)C2=O)C1=O,0.3%,-0.1%,-4.0%,1.0%,?
O=C(NCc1ccccc1)c1ccc2c(c1)nc1n2CCOC1,-17.3%[46 µM],.,.,.,.
CCOC(=O)c1c(NC(=O)C2C3CCC(O3)C2C(=O)O)sc(C)c1-c1ccc(F)cc1 (configuration not stated),-3.6%,0.6%,-18.4%,1.8%,1.0
CC1Cc2ccccc2N1C(=O)COC(=O)C1(c2ccccc2F)CCCC1 (configuration not stated),-19.6%,-1.7%,-2.9%,1.0%,-90.4*
CN(C)c1ccc(NC(=O)CSc2nnc(-c3cccs3)n2Cc2ccco2)cc1,5.4%,17.8µM*,-11.0%,4.6%,31.6
CC(=O)Nc1cccc(N)c1,.,16.0%,-3.4%,-2.1%,.
COc1ccc(C2CC(=O)N(Cc3ccccc3)c3c2c(C)nn3-c2nc(C)cc(C)n2)c(OC)c1 (configuration not stated),17.9%[46 µM],.,.,.,.
O=S1(=O)CC/C(=N\Nc2ccccc2)c2ccsc21,?,25.1µM*,.,.,.
CN(Cc1ccccc1)S(=O)(=O)c1ccc(NC(=S)NC(=O)C(C)(C)C)cc1,-9.8%,12.6µM*,-15.2%,3.3%,-5.1
Cc1ccc2nc(NC(=O)Cc3cccs3)sc2c1,?,7.94µM*,-21.3%,0.8%,50.5
Cc1ccc(NC(=O)C(C)Sc2nnc(-c3cccnc3)n2-c2ccccc2)cc1 (configuration not stated),-7.6%,-10.3%,14.1µM*,-1.0%,?
O=C(O)CCC(=O)c1ccc[nH]1,.,7.3%[13.5 µM],0.7%,1.5%[11.4 µM],.
CC(=O)Nc1ccc(NC(=O)c2cc3c(=O)n(Cc4cccnc4)ccc3nc2C)cc1,6.4%[46 µM],.,.,.,.
O=C(OCc1nnc(-c2ccccc2)o1)C1CC(=O)N(Cc2ccco2)C1 (configuration not stated),-3.0%[46 µM],15µM*,.,.,.
O=C(OCc1nnc(-c2ccccc2)o1)c1ccc2c(c1)OCO2,9.0%,-2.2%,7.08µM*,-21.2%,-28.1
COc1ccc(-n2c(O)c(/C=N/Nc3nc(C)cc(C)n3)c3ccccc3c2=O)cc1OC,?,0.794µM*,.,.,.
Cc1ccc(Cn2c(CNS(=O)(=O)c3ccc(Cl)s3)nc3cccnc32)cc1,0.0%[46 µM],.,.,.,.
CCc1ccc(N2C(=O)CN(Cc3cc(OC)c(OC)c(OC)c3)C2=S)cc1,?,-3.6%,-8.2%,0.1%,-81.5*
COc1ccc(OC)c(-c2noc(N3CCN(c4ccc(C(C)=O)cc4)CC3)n2)c1,-12.5%[46 µM],.,.,.,.
Cc1ccc(CNC(=O)Cn2cc(S(=O)(=O)Cc3cccc(Cl)c3)c3ccccc32)cc1,12.8%[46 µM],.,.,.,.
Cc1ccc2c(c1)-c1onc(C(=O)N(C)c3ccc(F)cc3)c1CO2,5.2%[46 µM],.,.,.,.
SMILES,Lamin A splicing,ALDH1A1 inh,HPGD block,12-hLO inh,PNC inhibitor
CCCOC(=O)c1c(-c2ccc(C)cc2C)csc1NC(=O)C1C2CCC(O2)C1C(=O)O (configuration not stated),?,?,22.4µM*,-5.5%,-12.4
Cn1c2ccccc2c2c(C(=O)N3CCN(c4ccccc4)CC3)cn(C3CCCC3)c(=O)c21,19.3%,?,?,-6.5%,-113.4*
O=C(NC1CCN(Cc2ccccc2)CC1)c1ccc(-n2c(=O)c(=O)[nH]c3ccccc32)cc1,.,3.9%,0.2%,-5.6%,.
O=C(Cn1cc(C(=O)c2cccs2)c2ccccc21)NCc1ccc2c(c1)OCO2,5.9%,14.1µM*,-5.2%,-1.6%,-9.5
CC[n+]1c(/C=C(\C)SC)sc2ccccc21,-13.0%,5.97µM*,28.2µM*,-6.3%,31.4
O=C(CN1CCCCCC1)N1c2ccccc2C=Cc2ccccc21,-7.0%,-5.9%,-7.2%,3.2%,-105.9*
CC1CCc2c(sc(N)c2C(=O)OC(C)C)C1 (configuration not stated),-6.6%,11.2µM*,28.2µM*,-16.6%,2.4
CC(C)(C)S(=O)(=O)/C(C#N)=C/c1sccc1C1OCCO1,.,7.94µM*,.,.,.
Cc1ccc(NC(=O)CN(C)S(=O)(=O)c2cccc3cccnc23)cc1,-10.5%,?,-17.7%,-4.6%,-2.3
CCC1CCCCN1C(=O)Cn1c(=O)n(-c2ccc(Cl)c(Cl)c2)c(=O)c2c(C)c(C(=O)N(C)C)sc21 (configuration not stated),-15.2%[46 µM],.,.,.,.
Cc1c(C(=O)Nc2ccc(Br)cc2F)sc2ncnc(N(C)C3CCCCC3)c12,4.8%[46 µM],.,.,.,.
COc1ccc(N2CCc3c(C)nc4c(OC)cccc4c32)cc1,?,28.2µM*,.,.,.
Cc1cc(C(=O)N/N=C/c2ccc([N+](=O)[O-])cc2)c2ccccc2n1,.,4.1%,.,.,.
COc1ccc(-c2cc(C(=O)N/N=C\c3cc(OC)c(OC)c(OC)c3)[nH]n2)cc1,.,?,?,2.1%,.
COc1ccc(NC(=O)CSc2ccc3nc(-c4ccccc4)cn3n2)c(OC)c1,-13.0%[46 µM],.,.,.,.
O=C(c1ccccc1)N1CCN(C(=O)C23CC4CC(CC(C4)C2)C3)CC1,-15.3%,25.1µM*,-8.8%,-5.4%,-126.9*
CC(C)Sc1nc(-c2ccccc2)cc(=O)[nH]1,4.6%,20µM*,-29.7%,3.1%,-13.7
CCc1cccc(NC(=O)CSc2n[nH]c(-c3ccccc3Cl)n2)c1,8.3%[46 µM],.,.,.,.
C=C(C)CN(CC)C(=O)CSc1nc2ncc(Cl)cc2[nH]1,13.8%,25.1µM*,14.1µM*,-4.0%,-28.1
CCCCc1nc(NCCN2CCOCC2)c(C#N)c2c1COC(C)(C)C2,2.7%,11.2µM*,-17.6%,1.8%,-9.5
CCc1ccc(Cn2c(CNS(=O)(=O)c3ccc4c(c3)CCCC4)nc3cccnc32)cc1,-16.4%[46 µM],.,.,.,.
C=C(C)COc1ccc(-c2[nH]ncc2Oc2ccccc2OCC)c(O)c1,?,1.58µM*,17.8µM*,?,-116.6*
CN1CCc2nc(NC(=O)c3cccc(S(=O)(=O)N4CCc5ccccc54)c3)sc2C1,-5.8%,12.6µM*,-13.1%,17.4%,-11.3
O=C(Cc1cccs1)NCc1ccc(F)cc1,22.0%,8.0%,25.1µM*,-7.8%,8.6
